# Experimental data taken from ChEMBL document CHEMBL3988442, “University of Dundee, Small-Polar-MMV Screening Library” (2021).
# About 1,000 (1.4%) of roughly 69,000 compounds showed an effect of 50% or more. This excerpt belongs to a sample that is enriched for strong results.
# System: Leishmania donovani
# Test: Leishmania intramacrophage assay
# Assay type: functional, organism-based
# Design: scale not given: in the data most compounds retested in dose-response had high values
smiles,measurement,setting,value
CSc1cccc(NC(=O)CCC(=O)Nc2nccs2)c1,Percent Effect,"30.3 µM, […]",36.02%
Cc1noc(CN(C)C(=O)c2n[nH]c(N)c2-c2ccccc2)n1,Percent Effect,"30.3 µM, […]",-0.6486%
CNC(=O)N1CC[C@@H]2CN(Cc3cccc(Cl)c3)S(=O)(=O)[C@@H]2CC1,Percent Effect,"30.3 µM, […]",7.409%
COc1cccc(Nc2nc(C3CCCNC3)c3ccccn23)c1.Cl (stereo unspecified),Percent Effect,"30.3 µM, […]",2.866%
N#Cc1cnc2c(F)cc(F)cc2c1NC1CCN(CC(N)=O)CC1,Percent Effect,"30.3 µM, […]",54.87%
O=C(O)C1CN(c2cncc(Cc3ccccc3F)n2)C1,Percent Effect,"30.3 µM, […]",17.92%
CCOC(=O)c1ccccc1NC(=O)CN(C)Cc1ccccc1Cl.O=C(O)C(=O)O,Percent Effect,"30.3 µM, […]",23.74%
Cc1c(-c2c(-c3ccccc3)ncn2[C@@H](C(=O)O)[C@H](C)O)cnn1C,Percent Effect,"30.3 µM, […]",50.58%
NCCc1nc(N(Cc2nccs2)C2CC2)c2ccccc2n1,Percent Effect,"30.3 µM, […]",-16.71%
CCS(=O)(=O)CC(=O)N1CCCC(c2noc(C(C)C)n2)C1 (stereo unspecified),Percent Effect,"30.3 µM, […]",10.94%
CCOCCN1CCN(CC(O)c2ccc(C)c(C)c2)CC1 (stereo unspecified),Percent Effect,"30.3 µM, […]",32.27%
Cc1nn(C)c(C)c1C1CCCN1C(=O)c1ccc2nnc(C)n2c1 (stereo unspecified),Percent Effect,30 µM,22.91%
CCC(CO)N(Cc1ccco1)C(=O)c1ccccc1NC (stereo unspecified),Percent Effect,"30.3 µM, […]",33.8%
CCC(CO)N(Cc1ccco1)C(=O)c1ccccc1SC (stereo unspecified),Percent Effect,"30.3 µM, […]",54.97%
CCC(CO)N(Cc1ccco1)C(=O)c1cccc(C)c1O (stereo unspecified),Percent Effect,"30.3 µM, […]",10.11%
FC(F)CN1CCC(NCCc2ccc(-n3cccn3)cc2)CC1,Percent Effect,"30.3 µM, […]",23.28%
c1ccc(N2CCC(NCCc3ccc(-n4cccn4)cc3)CC2)nc1,Percent Effect,"30.3 µM, […]",62.72%
c1cnn(-c2ccc(CCNC3CCN(C4CC4)C3)cc2)c1 (stereo unspecified),Percent Effect,"30.3 µM, […]",-4.355%
COc1ccc(C(C)CCNC2CCN(c3ccccn3)CC2)cc1 (stereo unspecified),Percent Effect,"30.3 µM, […]",60.53%
CC(C)COCCNC1CCN(c2ccccn2)CC1,Percent Effect,"30.3 µM, […]",16.23%
CC(CNC1CCN(c2ccccn2)CC1)Oc1ccc(F)cc1 (stereo unspecified),Percent Effect,"30.3 µM, […]",19.84%
O=C(O)C(F)(F)F.O=C(c1n[nH]c2c1CCN(Cc1nccs1)C2)N1CCCC1,Percent Effect,"30 µM, 30.03 µM",10.02%
COc1cccc(-n2cc(CN(C)Cc3ccnc(C(C)C)n3)cn2)c1,Percent Effect,"30.3 µM, […]",11.44%
CCOCC1CN(C(=O)Cc2ccccn2)Cc2cn(C)nc21 (stereo unspecified),Percent Effect,"30.3 µM, […]",5.026%
O=C(c1ccco1)N1CCOCC2(C1)CN(c1ccoc1)C(=O)CO2 (stereo unspecified),Percent Effect,"30.3 µM, […]",15.48%
CCn1cnnc1CCNC(=O)C1COc2ccc(OC)cc2C1 (stereo unspecified),Percent Effect,"30.3 µM, […]",15.43%
COc1nn(C)c2c1CCCN(C(=O)c1cccc3cccnc13)C2.O=C(O)C(F)(F)F,Percent Effect,"30.3 µM, […]",75.35%
COc1nn(C)c2c1CCCN(C(=O)c1cccc(C)n1)C2.O=C(O)C(F)(F)F,Percent Effect,"30.3 µM, […]",4.327%
COc1nn(C)c2c1CCCN(C(=O)c1ccc3ccccc3n1)C2.O=C(O)C(F)(F)F,Percent Effect,"30.3 µM, […]",-11.56%
Cc1nnc2n1CCN(CC(=O)NC(C)c1cccc3ccccc13)C2 (stereo unspecified),Percent Effect,"30.3 µM, […]",-27.74%
Cc1nc(=O)c2ccccc2n1C1=CCN(CC(=O)NC(C)C)CC1,Percent Effect,"30.3 µM, […]",64.5%
Cc1nc2ccccc2c(=O)n1CCC(=O)N1CCCCCC1,Percent Effect,30 µM,21.32%
Cc1nc(=O)c2ccccc2n1C1=CCN(CC(=O)N2CCCC2)CC1,Percent Effect,"30.3 µM, […]",66.01%
Cc1nc2ccccc2c(=O)n1CCC(=O)N1CCCC1,Percent Effect,30 µM,19.05%
COCCNC(=O)CN1CC=C(n2c(C)nc(=O)c3ccccc32)CC1,Percent Effect,"30.3 µM, […]",40.79%
CSCCNC(=O)c1ccc(OC2CCN(CC(C)(C)C)CC2)c(Cl)c1,Percent Effect,"30 µM, 30.03 µM",17.7%
COCc1n[nH]c2c1CN(Cc1ccccn1)C2.O=C(O)C(F)(F)F,Percent Effect,"30.3 µM, […]",2.635%
Cc1nc(CN2CC[C@H]3[C@@H]2CCC(=O)N3c2cnn(C)c2)cs1.O=C(O)C(F)(F)F,Percent Effect,"30.3 µM, […]",2.736%
CC(C)(C)C(=O)N1CCN(C(=O)Nc2cnn(CC(F)F)c2)CC1,Percent Effect,"30.3 µM, […]",4.989%
O=C(c1cccnc1)N1CCCC(c2ncncc2-c2ccncc2)C1 (stereo unspecified),Percent Effect,"30.3 µM, […]",1.341%
CCO[C@@H]1CCN(C(=O)c2cscn2)[C@@H]1Cc1cnn(C)c1,Percent Effect,"30 µM, 30.03 µM",-2.934%
CCO[C@@H]1CCN(C(=O)c2cnc(C)cn2)[C@@H]1Cc1cnn(C)c1,Percent Effect,"30.3 µM, […]",53.66%
CCO[C@@H]1CCN(C(=O)N(C)C)[C@@H]1Cc1cnn(C)c1,Percent Effect,"30.3 µM, […]",27.5%
COCCO[C@H]1CCN(C(=O)c2cnccn2)[C@H]1Cc1ccncc1,Percent Effect,"30.3 µM, […]",54.37%
COCCO[C@H]1CCN(C(=O)c2ccsc2)[C@H]1Cc1ccncc1,Percent Effect,"30.3 µM, […]",26.31%
COCCO[C@H]1CCN(C(=O)c2ccc[nH]2)[C@H]1Cc1ccncc1,Percent Effect,"30 µM, 30.03 µM",17.48%
CN(C)S(=O)(=O)N1CC[C@]2(C[C@@H](Oc3cccnc3)CO2)C1.O=C(O)C(F)(F)F,Percent Effect,"30.3 µM, […]",7.751%
Cc1ccc(N2CCCc3sc(C(=O)NCc4ccc(C)o4)nc32)nn1,Percent Effect,"30.3 µM, […]",18.34%
O=C1N(CCCc2ccccc2)CCCC1(O)CNCc1ccccc1 (stereo unspecified),Percent Effect,"30 µM, 30.03 µM",54.86%
O=C1OCCN1CCNCC1(O)CCCN(CCC2CCCCC2)C1=O (stereo unspecified),Percent Effect,"30.3 µM, […]",27.13%
O=C1NCCN1CCNCC1(O)CCCN(CCC2CCCCC2)C1=O (stereo unspecified),Percent Effect,"30.3 µM, […]",17.71%
COCCNCC1(O)CCCN(Cc2ccc(F)c(F)c2)C1=O (stereo unspecified),Percent Effect,"30.3 µM, […]",36.88%
O=C1N(Cc2ccc(F)c(F)c2)CCCC1(O)CNCC1CCCCC1 (stereo unspecified),Percent Effect,"30.3 µM, […]",62.26%
O=C1N(CCc2ccccc2)CCCC1(O)CNCc1ccc(F)cc1 (stereo unspecified),Percent Effect,"30.3 µM, […]",14.91%
C=C(C)CNCC1(O)CCCN(Cc2ccc(F)c(F)c2)C1=O (stereo unspecified),Percent Effect,"30.3 µM, […]",36.85%
O=C1N(CCCc2ccccc2)CCCC1(O)CNCC1CCCCC1 (stereo unspecified),Percent Effect,"30.3 µM, […]",36.42%
O=C1N(CCC2CCCCC2)CCCC1(O)CNCCc1ccccc1 (stereo unspecified),Percent Effect,"30.3 µM, […]",74.42%
Cc1nsc(N2CCc3sccc3C2)n1,Percent Effect,"30.3 µM, […]",14.81%
Cc1cnn(CCCNC(=O)N2CCCCC(N3CCCC3)C2)c1 (stereo unspecified),Percent Effect,"30 µM, 30.03 µM",26.48%
Clc1cccc(OCCCN2CCOC(Cn3cncn3)C2)c1 (stereo unspecified),Percent Effect,30 µM,18.78%
CCCn1cc(CN2CCCC2c2nccc(CN(C)C)n2)cn1 (stereo unspecified),Percent Effect,"30.3 µM, […]",-4.658%
O=C(c1cc(C2CCCCN2C(=O)C2CCC2)n[nH]1)N1CCOCC1 (stereo unspecified),Percent Effect,"30.3 µM, […]",-8.909%
CCc1cnccc1C(=O)Nc1ccc(C(N)=O)nc1,Percent Effect,"30.3 µM, […]",-9.48%
NC(=O)c1ccc(NC(=O)c2ccncc2F)cn1,Percent Effect,"30.3 µM, […]",52.29%
NC(=O)c1ccc(NC(=O)c2ccncc2Cl)cn1,Percent Effect,"30.3 µM, […]",4.641%
COCC(=O)N1CCCCC1c1nc(C)c2c(n1)N(C1CC1)C(=O)CC2 (stereo unspecified),Percent Effect,"30.3 µM, […]",6.342%
c1csc(-c2cc(CN3CCN(c4nccs4)CC3)no2)c1,Percent Effect,"30.3 µM, […]",21.99%
Cc1cc(=O)c(C(=O)N2CCN(C)c3ccccc3C2)c[nH]1,Percent Effect,"30.3 µM, […]",-29.42%
Cc1cc(=O)[nH]cc1C(=O)N1CCN(C)c2ccccc2C1,Percent Effect,"30.3 µM, […]",57.95%
Cc1cc(=O)[nH]cc1C(=O)N1Cc2ccccc2N(C)CC1C (stereo unspecified),Percent Effect,"30.3 µM, […]",-24.09%
COCc1nnc(NC(=O)CN2C(=O)c3ccccc3NC2C(C)C)s1 (stereo unspecified),Percent Effect,"30.3 µM, […]",33.02%
NC(=O)CCCNC(=O)Cc1cccc(I)c1,Percent Effect,"30.3 µM, […]",7.14%
O=C(NC1CC1)NC(c1ccc(F)cc1)C1CC1 (stereo unspecified),Percent Effect,"30.3 µM, […]",4.479%
N#Cc1cccc(N2CCCC3(CN(C(=O)c4ccc[nH]4)CCO3)C2)c1 (stereo unspecified),Percent Effect,"30.3 µM, […]",1.97%
CCC1=N[C@@]2(CC[C@@H]3CN(Cc4ccccc4C)C[C@@H]32)C(=O)N1C.O=C(O)C(F)(F)F,Percent Effect,"30.3 µM, […]",57.66%
CCC1=N[C@@]2(CC[C@@H]3CN(Cc4ccccc4C)C[C@@H]32)C(=O)N1.O=C(O)C(F)(F)F,Percent Effect,"30.3 µM, […]",9.963%
CCC1=N[C@@]2(CC[C@@H]3CN(Cc4ccc(C)cc4)C[C@@H]32)C(=O)N1C.O=C(O)C(F)(F)F,Percent Effect,"30.3 µM, […]",15.86%
CCc1ccc(C2COCCN2C(=O)Nc2ccc(C(N)=O)c(Cl)c2)o1 (stereo unspecified),Percent Effect,"30.3 µM, […]",-7.006%
CC1=C(C(=O)N2CCCC(Cn3cc(CO)nn3)C2)OCCO1 (stereo unspecified),Percent Effect,"30.3 µM, […]",-4.102%
Cc1ccccc1-n1cnc(Cl)c1CO,Percent Effect,"30.3 µM, […]",0.1894%
NS(=O)(=O)c1cccnc1NCc1ccco1,Percent Effect,"30.3 µM, […]",37.64%
NS(=O)(=O)c1cccnc1Nc1cccc(Cl)c1Cl,Percent Effect,"30.3 µM, […]",7.348%
NS(=O)(=O)c1cccnc1Nc1c(Cl)cccc1Cl,Percent Effect,"30.3 µM, […]",68.36%
CC1Cc2ccccc2N1C(=O)Cn1nc(-c2cccs2)ccc1=O (stereo unspecified),Percent Effect,"30.3 µM, […]",31.43%
O=C1CC(c2ccc(C(=O)O)cc2)c2ncn(-c3ccccc3F)c2N1 (stereo unspecified),Percent Effect,"30.3 µM, […]",26.03%
CC(=O)Nc1nc(C(=O)NCc2ccc(N3CCCC3)nc2)cs1,Percent Effect,30 µM,7.198%
CC(=O)Nc1nc(C(=O)Nc2ccc(N3CCCCC3)nc2)cs1,Percent Effect,"30 µM, 30.03 µM",56.06%
CC(=O)Nc1nc(C(=O)NCc2ccc(N3CCCCCC3)nc2)cs1,Percent Effect,"30 µM, 30.03 µM",27.71%
Cc1cn2c(n1)CCC(NC(=O)CCC(F)(F)F)C2 (stereo unspecified),Percent Effect,"30 µM, 30.03 µM",-20.9%
CCc1nnc(CN2CCN(c3cccc(OC)c3)C(=O)C2)o1,Percent Effect,"30.3 µM, […]",85%
COc1cc(CN2CCN(c3cccc(OC)c3)C(=O)C2)cc(OC)c1,Percent Effect,"30 µM, 30.03 µM",-0.5901%
CCc1ccc(CN2CCN(c3cccc(OC)c3)C(=O)C2)nc1,Percent Effect,"30.3 µM, […]",11.49%
COc1ccc(N2CCN(Cc3nc(CSC)no3)CC2=O)cc1,Percent Effect,"30.3 µM, […]",62.54%
COCCc1noc(CN2CCN(c3ccc(OC)cc3)C(=O)C2C)n1 (stereo unspecified),Percent Effect,"30.3 µM, […]",6.497%
COc1ccc(N2CCN(Cc3nc(CSC)no3)C(C)C2=O)cc1 (stereo unspecified),Percent Effect,"30.3 µM, […]",-39.19%
O=C(Nc1ccccc1F)C1=NN(c2ccccc2)C(=O)CN1,Percent Effect,30 µM,-15.12%
Cc1cc(NCCc2c(C)n[nH]c2C)nc(-c2cccnc2)n1,Percent Effect,"30.3 µM, […]",4.777%
Cn1ccnc1CN(Cc1ccccn1)Cc1ccccc1Cl.O=C(O)CC(O)(CC(=O)O)C(=O)O,Percent Effect,"30.3 µM, […]",10.71%
O=C(Nc1ccc(Cl)cn1)c1cncc(C2CCNCC2)n1,Percent Effect,"30.3 µM, […]",-16.97%
COc1ccccc1C(=O)N1CCN(CCc2scnc2C)CC1,Percent Effect,"30.3 µM, […]",5.837%
CCS(=O)(=O)NCC(=O)Nc1cc(CC(C)(C)C)n[nH]1,Percent Effect,"30.3 µM, […]",-13.95%
